Measurements: PubChem BioAssay
Active and inactive are the calls of the source.

Columns and labels:
[1] = test system: Plasmodium falciparum Sir2 (PF13_0152, Sir2A); experiment: Plasmodium falciparum Sir2A binding compounds – biochemical, small-molecule microarray, 635 nm fluorescence, primary screen (AID 1098); conditions: fluorescence 635 nm, higher = more signal;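 note: score merges spot fluorescence intensity with its signal-to-noise ratio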
[2] = probe aDKK1 binding to arrayed compounds – biochemical, biotinylated probe, 635/667 nm fluorescence, primary screen (AID 1099); conditions: small-molecule microarray, higher = more signal;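 note: score merges 667nm spot fluorescence with signal to noise across triplicate slides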
[3] = probe aCHRDL2 binding to arrayed compounds – biochemical, biotinylated probe, 635/667 nm fluorescence, primary screen (AID 1100); conditions: small-molecule microarray, higher = more signal
[4] = change in splice reporter luminescence, either direction, cell-based, HEK293, spliceosome inhibition project, primary screen (AID 1101); conditions: HEK293 splicing luciferase reporter, 24 h, higher = more signal, called active from +8 up or from −8 down;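 note: HEK293 cells carrying a splicing-competent luciferase reporter gene; test concentration not given here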
[5] = molecular target: Fibroblast growth factor 10 (Homo sapiens) (UniProt O15520); experiment: compounds binding fibroblast growth factor 10 – biochemical, small-molecule microarray, 635 nm fluorescence, primary screen (AID 1102); conditions: FGF10 binding, fluorescence 635 nm, higher = more signal
Chain of Fibroblast growth factor 10 (Homo sapiens) (O15520 whole entry, looked up): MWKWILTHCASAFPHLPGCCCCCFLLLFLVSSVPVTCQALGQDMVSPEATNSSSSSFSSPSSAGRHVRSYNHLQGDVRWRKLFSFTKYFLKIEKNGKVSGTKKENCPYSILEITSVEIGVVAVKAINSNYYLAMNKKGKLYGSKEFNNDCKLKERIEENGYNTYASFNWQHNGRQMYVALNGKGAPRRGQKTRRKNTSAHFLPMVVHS

[6] = test system: glycogen synthase kinase-3 (GSK3A per assay name; protocol says GSK3B); experiment: compounds binding glycogen synthase kinase-3 – biochemical, small-molecule microarray, 635 nm fluorescence, GSK3A, primary screen (AID 1103); conditions: fluorescence 635 nm, higher = more signal; note: the record names both GSK3A and GSK3B
[7] = molecular target: Epidermal growth factor receptor (Homo sapiens) (UniProt P00533); experiment: compounds binding epidermal growth factor receptor – biochemical, small-molecule microarray, 635 nm fluorescence, primary screen (AID 1104); conditions: EGFR binding, higher = more signal;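 note: score merges 667 nm emission intensity with spot signal to noise over triplicate slides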
Chain of Epidermal growth factor receptor (Homo sapiens) (P00533 whole entry, looked up): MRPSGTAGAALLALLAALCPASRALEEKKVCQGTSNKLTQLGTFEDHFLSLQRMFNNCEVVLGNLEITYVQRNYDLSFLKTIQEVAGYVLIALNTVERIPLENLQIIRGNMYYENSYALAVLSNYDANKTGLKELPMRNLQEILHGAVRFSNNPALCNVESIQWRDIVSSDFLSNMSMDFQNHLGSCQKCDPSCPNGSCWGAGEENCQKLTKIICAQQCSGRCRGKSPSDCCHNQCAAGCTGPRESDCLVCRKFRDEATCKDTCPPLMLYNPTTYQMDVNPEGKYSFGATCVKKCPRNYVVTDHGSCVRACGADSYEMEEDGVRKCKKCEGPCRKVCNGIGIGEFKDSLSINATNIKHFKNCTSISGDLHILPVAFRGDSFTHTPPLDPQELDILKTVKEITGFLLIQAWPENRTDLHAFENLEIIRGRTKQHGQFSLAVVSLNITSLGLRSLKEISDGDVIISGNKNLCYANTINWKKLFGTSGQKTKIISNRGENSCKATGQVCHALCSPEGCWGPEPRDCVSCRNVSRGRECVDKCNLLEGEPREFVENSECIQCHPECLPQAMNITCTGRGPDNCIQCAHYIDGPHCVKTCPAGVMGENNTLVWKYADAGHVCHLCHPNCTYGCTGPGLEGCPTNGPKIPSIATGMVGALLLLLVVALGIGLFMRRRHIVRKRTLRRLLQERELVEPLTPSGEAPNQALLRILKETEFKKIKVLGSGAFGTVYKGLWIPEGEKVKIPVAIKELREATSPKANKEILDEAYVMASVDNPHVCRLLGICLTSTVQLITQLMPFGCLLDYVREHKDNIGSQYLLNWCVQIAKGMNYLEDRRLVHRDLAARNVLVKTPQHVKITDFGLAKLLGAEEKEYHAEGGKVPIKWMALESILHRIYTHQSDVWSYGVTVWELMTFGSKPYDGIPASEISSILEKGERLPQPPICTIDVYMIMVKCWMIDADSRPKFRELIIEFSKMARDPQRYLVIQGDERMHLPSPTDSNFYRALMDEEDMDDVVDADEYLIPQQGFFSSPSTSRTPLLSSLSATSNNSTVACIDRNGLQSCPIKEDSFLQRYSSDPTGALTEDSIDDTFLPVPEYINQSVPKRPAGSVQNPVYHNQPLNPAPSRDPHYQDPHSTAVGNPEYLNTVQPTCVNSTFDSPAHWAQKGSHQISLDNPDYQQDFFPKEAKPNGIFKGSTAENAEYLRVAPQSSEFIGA

[8] = molecular target: Follistatin-related protein 3 (Homo sapiens) (UniProt O95633); experiment: compounds binding follistatin-related protein 3 – biochemical, small-molecule microarray, 635 nm fluorescence, primary screen (AID 1105); conditions: FSTL3 binding, higher = more signal;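 note: score merges emission near 667 nm and signal to noise per printed spot across three slides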
Chain of Follistatin-related protein 3 (Homo sapiens) (O95633 whole entry, looked up): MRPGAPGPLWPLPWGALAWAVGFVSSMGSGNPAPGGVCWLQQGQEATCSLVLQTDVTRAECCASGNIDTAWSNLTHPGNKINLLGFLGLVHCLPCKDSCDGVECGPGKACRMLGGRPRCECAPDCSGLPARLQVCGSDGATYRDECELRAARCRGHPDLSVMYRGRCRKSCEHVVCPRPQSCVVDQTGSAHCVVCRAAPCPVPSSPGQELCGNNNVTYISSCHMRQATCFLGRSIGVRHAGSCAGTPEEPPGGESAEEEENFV

[9] = molecular target: Dickkopf-related protein 1 (Homo sapiens) (UniProt O94907); experiment: small molecules binding DKK1 protein – biochemical, small-molecule microarray, 635 nm fluorescence scan, primary screen (AID 1106); conditions: higher = more signal;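 note: score merges emission near 667 nm with signal to noise over three replicate slides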
Chain of Dickkopf-related protein 1 (Homo sapiens) (O94907 whole entry, looked up): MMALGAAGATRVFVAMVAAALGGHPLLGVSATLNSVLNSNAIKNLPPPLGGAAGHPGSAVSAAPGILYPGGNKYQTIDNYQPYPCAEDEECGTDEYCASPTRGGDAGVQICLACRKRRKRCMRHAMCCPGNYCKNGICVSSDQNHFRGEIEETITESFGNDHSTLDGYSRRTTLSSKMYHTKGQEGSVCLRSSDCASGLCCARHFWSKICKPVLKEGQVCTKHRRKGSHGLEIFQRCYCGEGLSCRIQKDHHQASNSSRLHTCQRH

[10] = test system: Inhibin beta A chain (activin A); experiment: small molecules binding activin A – biochemical, small-molecule microarray, 635 nm fluorescence scan, primary screen (AID 1107); conditions: INHBA, higher = more signal;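 note: mouse activin A protein probed at 4.33 µg/mL on printed slides; score merges bound-protein fluorescence near 667 nm with spot signal-to-noise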
[11] = test system: Human papillomavirus type 1a protein E7 (residues 44-93); experiment: small molecules binding HPV E7 44-93 – biochemical, small-molecule microarray, residues 44-93, 635 nm fluorescence, primary screen (AID 1108); conditions: fluorescence 635 nm, higher = more signal;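 note: E7 fragment applied at 1 µg/mL in TBST for 1 h at 4 C; score combines spot fluorescence with its signal to noise ratio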
[12] = hepatitis C replication reporter changes, two-sided – Huh7 cells, luciferase reporter, HCV replication inhibitor project, primary screen (AID 1109); conditions: Huh7 HCV replicon luciferase reporter, 48 h; higher = more signal;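 note: huh7 hepatoma cells harbouring a luciferase neomycin HCV replicon reporter; luciferase luminescence as measure of HCV replicon replication; test concentration not given here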
[13] = molecular target: Left-right determination factor 2 (Homo sapiens) (UniProt O00292); experiment: small molecules binding LEFTY2 protein – biochemical, small-molecule microarray, 635 nm fluorescence scan, primary screen (AID 1110); conditions: higher = more signal
Chain of Left-right determination factor 2 (Homo sapiens) (O00292 whole entry, looked up): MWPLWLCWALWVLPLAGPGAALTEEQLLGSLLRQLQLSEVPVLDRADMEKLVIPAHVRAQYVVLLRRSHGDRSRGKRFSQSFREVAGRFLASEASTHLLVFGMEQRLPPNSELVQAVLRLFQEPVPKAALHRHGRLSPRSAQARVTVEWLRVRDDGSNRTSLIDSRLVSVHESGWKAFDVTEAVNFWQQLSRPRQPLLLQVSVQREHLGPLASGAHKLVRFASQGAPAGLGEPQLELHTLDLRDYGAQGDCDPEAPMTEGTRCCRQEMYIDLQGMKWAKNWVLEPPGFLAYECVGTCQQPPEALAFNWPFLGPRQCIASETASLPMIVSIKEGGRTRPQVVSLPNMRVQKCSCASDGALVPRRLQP

[14] = molecular target: Calmodulin-1 (Homo sapiens) (UniProt P0DP23); experiment: small molecules binding calmodulin-1 with EGTA – biochemical, small-molecule microarray, Cy5-labelled CALM1, profiling panel (AID 1111); conditions: Cy5-CALM1 binding fluorescence, higher = more signal;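 note: labelled calmodulin applied in Tris saline Tween buffer holding calcium plus EGTA and DTT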
[15] = molecular target: Calmodulin-1 (Homo sapiens) (UniProt P0DP23); experiment: small molecules binding Ca-loaded calmodulin-1 – biochemical, small-molecule microarray, Cy5-labelled CALM1, plus calcium, artefact control for SMM control-protein annotation, profiling panel (AID 1112); conditions: Cy5-CALM1 binding fluorescence, higher = more signal;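 note: score merges spot fluorescence with signal to noise from triplicate slides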
[16] = probe aWnt5a binding to arrayed compounds – biochemical, biotinylated probe, 635/667 nm fluorescence, primary screen (AID 1113); conditions: small-molecule microarray, higher = more signal;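 note: score merges 667 nm fluorescence intensity with signal-to-noise per printed feature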
[17] = probe aShh binding to arrayed compounds – biochemical, biotinylated probe, 635/667 nm fluorescence, primary screen (AID 1114); conditions: small-molecule microarray, higher = more signal;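 note: probe is biotin-labelled aShh protein from a stem cell growth factor screen; measures binding of labelled protein to compounds printed on the slide; score merges feature fluorescence at 667 nm with signal-to-noise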
[18] = probe aNog binding to arrayed compounds – biochemical, biotinylated probe, 635/667 nm fluorescence, primary screen (AID 1115); conditions: small-molecule microarray, higher = more signal;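 note: probe is biotinylated aNog protein used at 0.15 µg/mL for 1 h at 4 C; z-score combines 667 nm fluorescence of each spot with its signal to noise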
[19] = molecular target: Torsin-1A-interacting protein 1 (Homo sapiens) (UniProt Q5JTV8); experiment: compound microarray binding of lysate hLAP1 – cell lysate, small-molecule microarray, COS7 lysate, 635/667 nm fluorescence, primary screen (AID 1116); conditions: 635 nm fluorescence, higher = more signal
Chain of Torsin-1A-interacting protein 1 (Homo sapiens) (Q5JTV8 whole entry, looked up): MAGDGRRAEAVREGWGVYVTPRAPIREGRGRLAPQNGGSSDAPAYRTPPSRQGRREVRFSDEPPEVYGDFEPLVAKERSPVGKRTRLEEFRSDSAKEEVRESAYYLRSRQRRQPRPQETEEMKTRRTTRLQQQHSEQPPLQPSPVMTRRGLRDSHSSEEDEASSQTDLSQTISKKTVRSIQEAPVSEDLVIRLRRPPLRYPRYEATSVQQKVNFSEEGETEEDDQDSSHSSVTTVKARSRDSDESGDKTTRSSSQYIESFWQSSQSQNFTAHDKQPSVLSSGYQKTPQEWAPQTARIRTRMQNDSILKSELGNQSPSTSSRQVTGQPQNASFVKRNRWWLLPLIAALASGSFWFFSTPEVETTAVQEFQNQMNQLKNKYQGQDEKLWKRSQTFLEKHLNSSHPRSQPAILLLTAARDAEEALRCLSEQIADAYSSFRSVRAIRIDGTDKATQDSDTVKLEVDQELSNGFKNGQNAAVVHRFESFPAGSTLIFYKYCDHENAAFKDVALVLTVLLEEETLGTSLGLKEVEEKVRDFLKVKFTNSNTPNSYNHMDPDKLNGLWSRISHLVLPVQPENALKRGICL

[20] = molecular target: Alpha-bungarotoxin (Bungarus multicinctus) (UniProt P60615); experiment: compounds binding labelled alpha-BTX control protein – biochemical, small-molecule microarray, Alexa647 label, 635/667 nm fluorescence, artefact control for SMM control protein annotation, profiling panel (AID 1117); conditions: alpha-BTX-A647 binding fluorescence, higher = more signal
Chain of Alpha-bungarotoxin (Bungarus multicinctus) (P60615 whole entry, looked up): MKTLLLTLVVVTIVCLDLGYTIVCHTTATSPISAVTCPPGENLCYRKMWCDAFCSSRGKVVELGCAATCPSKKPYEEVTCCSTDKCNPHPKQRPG

| SMILES | composite z-score [1] | composite z-score [2] | composite z-score [3] | z-score [4] | composite z-score [5] | composite z-score [6] | composite z-score [7] | composite z-score [8] | composite z-score [9] | composite z-score [10] | composite z-score [11] | z-score [12] | composite z-score [13] | composite z-score [14] | composite z-score [15] | composite z-score [16] | composite z-score [17] | composite z-score [18] | composite z-score [19] | composite z-score [20] |
| --- | --- | --- | --- | --- | --- | --- | --- | --- | --- | --- | --- | --- | --- | --- | --- | --- | --- | --- | --- | --- |
| CCCC=C(CCC)[C@@H](NC(=O)c1ccc(C(F)(F)F)cc1)c1ccccc1 | 0.658 | 0.559 | 0.622 | -3.52 (inactive) | -0.433 | 0.662 | -0.405 | 0.0071 | -0.446 | 0.0953 | 1.17 | -1.43 | -0.0957 | 0.815 | 0.793 | 0.0094 | 0.213 | 0.644 | 0.432 | 0.25 |
| [N-]=[N+]=NCc1ccccc1C[C@]1(C(=O)N2CCCCC2)N=C(c2ccc(OCCCO)cc2)O[C@H]1c1ccccc1CN=[N+]=[N-] | 0.751 | 0.518 | 0.885 | 0.324 (inactive) | 0.924 | 0.65 | -0.107 | 0.556 | -0.531 | 0.212 | 1.41 | -2.73 | -0.406 | 1.67 | 0.855 | 0.0375 | 0.503 | 1.25 | 1.95 | 1.11 |
| C=CCC1=C[C@H]2[C@H]([C@@H]3C=C[C@]2(CC=C)C(=O)[C@]32CO2)[C@@]2(CO2)C1=O | 1.29 | -0.354 | -0.69 | -0.414 (inactive) | 1.14 | -0.0104 | 1.58 | 1.31 | 1.8 | 1.9 | -0.763 | -4.15 | 1.24 | -1.06 | -2.27 | 0.133 | -0.1 | 2.17 | 0.163 | 0.345 |
